Many of the other results were omitted from the sample, so hits are more common in it than they were.
Vaccinia stage: Vaccinia orthopox stage-specific inhibition; Vaccinia-infected cells, mCherry/Venus stage reporter fluorescence; hits give low values; activity change (mCherry), % (concentration not given with the values); hit rate 0.01% among 89,000; in the data active means activity change below about -37%, passing the limit was not always enough; tested in A549 cells
* marks the source's active call; other numbers are inactive results.

`C[C@@H]1CN([C@@H](C)CO)C(=O)c2cc(NC(=O)NC3CCCCC3)ccc2O[C@@H]1CN(C)S(=O)(=O)c1cn(C)cn1` gave Vaccinia stage 14.4.
Screening CN(C)C(=O)c1ccc(-c2cccc(-c3nc(C(=O)NCc4ccccc4)cc4c3[C@H](CCO)N([S@@](=O)C(C)(C)C)C4)c2)cc1 returned Vaccinia stage -23.5.
CN(C)C(=O)c1ccc(-c2cccc(-c3nc(C(=O)NC4CCCC4)cc4c3[C@@H](CCO)N([S@](=O)C(C)(C)C)C4)c2)cc1 was read as Vaccinia stage -17.0.
`CN(C)C(=O)c1ccc(-c2cccc(-c3nc(C(=O)NCc4ccccc4)cc4c3[C@@H](CCO)N([S@](=O)C(C)(C)C)C4)c2)cc1` gave Vaccinia stage -14.7.
C[C@@H](NC(=O)C[C@@H]1C=C[C@H](NC(=O)CN2CCOCC2)[C@H](CO)O1)c1ccccc1 was read as Vaccinia stage 2.9.
COC(=O)C[C@H]1CC[C@H]2[C@@H](COc3ccc(NC(=O)C4CCOCC4)cc3C(=O)N2C)O1 was read as Vaccinia stage -1.2.
Screening CCN1[C@@H]2c3ccc(C4=CCCC4)c(=O)n3C[C@@H]2[C@@H](CO)[C@@H]1C(=O)NCc1cccc(OC)c1 returned Vaccinia stage 16.7.
For CO[C@@H]1CN(C)C(=O)c2ccc(NC(=O)c3ccc(F)cc3)cc2OC[C@@H](C)N(C(=O)c2ccc(F)cc2)C[C@@H]1C the results were Vaccinia stage -5.2.
C[C@@H]1CN([C@@H](C)CO)C(=O)c2cc(NC(=O)NC3CCCCC3)ccc2O[C@H]1CN(C)C(=O)NC1CCCCC1 was read as Vaccinia stage 6.8.
Screening Cc1cc(C(=O)Nc2cccc3c2O[C@@H](CN(C)C(=O)Nc2ccc(C(F)(F)F)cc2)[C@H](C)CN([C@H](C)CO)C3=O)n(C)n1 returned Vaccinia stage -5.6.
`CC(=O)N1[C@@H]2Cn3c(ccc(-c4ccncc4)c3=O)[C@H]1[C@@H](C(=O)NC1Cc3ccccc3C1)[C@@H]2CO` gave Vaccinia stage 1.0.
Screening O=C(NC1CCCC1)N1CC(=O)N2[C@H](C1)[C@@H](c1ccc(-c3cccnc3)cc1)[C@@H]2CO returned Vaccinia stage 26.9.
`O=C(Cc1ccncc1)NCC[C@@H]1CC[C@@H](NC(=O)Nc2cccc(F)c2)[C@@H](CO)O1` gave Vaccinia stage 12.6.
`CCS(=O)(=O)N[C@@H]1C=C[C@@H](CC(=O)NCC2CCCCC2)O[C@@H]1CO` gave Vaccinia stage 4.3.
`CCCc1cn(CC[C@@H]2CC[C@H](NC(=O)C3CCOCC3)[C@@H](CO)O2)nn1` gave Vaccinia stage 7.4.
Screening CN(C)C(=O)c1ccc(-c2cccc(-c3nc(C(=O)NC4CCC4)cc4c3[C@@H](CCO)N([S@](=O)C(C)(C)C)C4)c2)cc1 returned Vaccinia stage -10.6.
CN(C)C(=O)c1ccc(-c2cccc(-c3nc(C(=O)NC4CCCC4)cc4c3[C@H](CCO)N([S@@](=O)C(C)(C)C)C4)c2)cc1 was read as Vaccinia stage -36.5*.
Screening CN(C)C(=O)c1ccc(-c2cccc(-c3nc(C(=O)NC4CCCCC4)cc4c3[C@@H](CCO)N([S@](=O)C(C)(C)C)C4)c2)cc1 returned Vaccinia stage -51.0*.
`CO[C@@H]1CN(C)C(=O)c2ccc(NC(=O)c3ccc(F)cc3)cc2OC[C@H](C)N(C(=O)c2ccc(F)cc2)C[C@H]1C` gave Vaccinia stage -2.9.
Screening C[C@H](CO)N1C[C@H](C)[C@@H](CN(C)CC2CC2)Oc2ccc(NC(=O)Nc3cccc4ccccc34)cc2CC1=O returned Vaccinia stage -24.5.
For CO[C@H]1CN(C)C(=O)c2ccc(NC(=O)c3ccc(F)cc3)cc2OC[C@H](C)N(C(=O)c2ccc(F)cc2)C[C@@H]1C the results were Vaccinia stage -87.3*.

Source: PubChem (Broad Institute)
